These results are taken from PubChem BioAssay (Tox21).

Test [1] can be described thus: qHTS assay for small molecule agonists of the p53 signaling pathway (AID 651631; calls by dose curve; also: nearly all actives have a fitted effect of over 15% in size; also: potency is read from the fitted curve at half-maximal effect). In outline:
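p53RE-bla HCT-116 cells; compounds 16 h, 37 °C; LiveBLAzer B/G FRET substrate 2 h RT; fluorescence intensity read-out, qHTS format.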

A short description of test [2]: qHTS assay for small molecule agonists of the p53 signaling pathway - cell viability (AID 651633; calls by dose curve; also: nearly all actives have a fitted effect of over 30% in size; also: potency is read from the fitted curve at half-maximal effect). In outline:
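p53RE-bla cells were treated with compound for 16 hours at 37 C. Cytotoxicity was then measured as CellTiter-Glo luminescence after 30 min at room temperature.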

Test [3] can be described thus: qHTS assay for small molecule disruptors of the mitochondrial membrane potential (AID 720635). Also: potency is read from the fitted curve at half-maximal effect. In outline: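 HepG2 cells exposed to compound 1 hr at 37C, then Mito-MPS dye 30 min. Ratio read of aggregate (540/590 nm) versus monomer (490/535 nm) fluorescence.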
Test [4] is described as follows: qHTS assay to test for compound auto fluorescence at 590 nm (red) in HepG2 cells (AID 720674). In outline:
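Fluorescence at 590 nm emission following 540 nm excitation was recorded from HepG2 wells one hour after compound transfer, with DMSO-only wells as vehicle and Rose Bengal sodium equivalency as the scale.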

Test [5] is described as follows: qHTS assay to test for compound auto fluorescence at 460 nm (blue) in HEK293 cells (AID 720678). In outline: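 Cells were seeded and left to adhere for 4-5 hr at 37C. Compounds were then pin-transferred. After an overnight incubation at 37C under 5% CO2, intrinsic fluorescence at 405/460 nm was measured and referenced to triamterene.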
Test [6] in a line: qHTS assay to test for compound auto fluorescence at 590 nm (red) in HEK293 cells (AID 720679). In outline: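 Each well held 2,000 HEK293 cells in medium containing 10% dialyzed FBS. Following 4-5 hr attachment at 37C, 23 nL test compound or DMSO was added; plates sat overnight, and red fluorescence (540/590nm) was recorded.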
Test [7] is described as follows: qHTS assay to test for compound auto fluorescence at 535 nm (green) in HEK293 cells (AID 720680).
Test [8] can be described thus: qHTS assay to test for compound auto fluorescence at 460 nm (blue) in HEK293 cell free culture (AID 720681). In outline:
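Compounds were added to cell-free DMEM with 10% FBS and fluorescence read directly. The blue channel used 405 nm excitation and 460 nm emission, with triamterene as the reference fluorophore.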

The nature of test [9]: qHTS assay to test for compound auto fluorescence at 535 nm (green) in HEK293 cell free culture (AID 720682). In outline:
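Cell-free medium (DMEM, 10% FBS) receives compound or DMSO by pintool. Plate read directly at Ex 485/Em 535 nm. Signal converted to fluorescein equivalency.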

Test [10] can be described thus: qHTS assay to test for compound auto fluorescence at 590 nm (red) in HEK293 cell free culture (AID 720683). In outline:
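Cell-free wells of DMEM with 10% FBS received compound, and intrinsic fluorescence was read at excitation/emission 540/590 nm. Values expressed as equivalence to Rose Bengal sodium.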

Test [11] in a line: qHTS assay to test for compound auto fluorescence at 590 nm (red) in HepG2 cell free culture (AID 720684). In outline:
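Compounds are added to culture medium (MEM, 10% FBS) lacking cells, then fluorescence is read at excitation 540 nm, emission 590 nm, with Rose Bengal sodium as the equivalency standard.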

The nature of test [12]: qHTS assay to test for compound auto fluorescence at 460 nm (blue) in HepG2 cell free culture (AID 720685). In outline:
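Compound (23 nL) or DMSO pinned into cell-free MEM with 10% FBS; blue fluorescence read at 405/460 nm excitation/emission, expressed as auto-fluorescence equivalency to triamterene.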

Test [13] is described as follows: qHTS assay to test for compound auto fluorescence at 460 nm (blue) in HepG2 cells (AID 720687). In outline:
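HepG2 cells in MEM with 10% FBS, attached overnight at 37 C, were exposed to compound or DMSO for 1 hr at 37 C, 5% CO2. Blue fluorescence was read at 405/460 nm, with triamterene as reference fluorophore.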

The nature of test [14]: qHTS assay for small molecules that induce genotoxicity in human embryonic kidney cells expressing luciferase-tagged ATAD5 (AID 651632). Also: nearly all actives have a fitted effect of over 15% in size. In outline:
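Reporter cells (HEK293T) express luciferase-tagged ATAD5, a protein that accumulates after DNA damage. Treat 16 hr at 37C/5% CO2, add Amplite, wait 30 min at RT, and read luminescence.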

The nature of test [15]: qHTS assay for small molecule disruptors of the mitochondrial membrane potential - cell viability (AID 720634; calls by dose curve;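 also: human HepG2 liver cancer cells; series mostly up to about 83 µM; nearly all actives have a fitted effect of over 20% in size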). In outline:
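Measuring cytotoxicity alongside mitochondrial potential, the screen quantified ATP by luminescence in HepG2 cells after 1 hr compound incubation and a 30 min room-temperature CellTiter-Glo step.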

The nature of test [16]: qHTS assay to test for compound auto fluorescence at 535 nm (green) in HepG2 cell free culture (AID 720686).
The target in test [17] is Glucocorticoid receptor (Homo sapiens) (UniProt P04150). Nature of the test: qHTS assay to identify small molecule agonists of the glucocorticoid receptor (GR) signaling pathway (AID 720691; active = well fitted activation curve with a large enough effect in the signal ratio in the repeat runs, not every such curve was filed as active; the % refers to the signal ratio). In outline: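 Reporter read-out: fluorescence intensity following 2 h room-temperature LiveBLAzer B/G FRET substrate loading. Prior step: GR-bla HeLa cells held 4 h, then treated 18 h at 37 C.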
Sequence of Glucocorticoid receptor (Homo sapiens) (P04150 whole entry, looked up): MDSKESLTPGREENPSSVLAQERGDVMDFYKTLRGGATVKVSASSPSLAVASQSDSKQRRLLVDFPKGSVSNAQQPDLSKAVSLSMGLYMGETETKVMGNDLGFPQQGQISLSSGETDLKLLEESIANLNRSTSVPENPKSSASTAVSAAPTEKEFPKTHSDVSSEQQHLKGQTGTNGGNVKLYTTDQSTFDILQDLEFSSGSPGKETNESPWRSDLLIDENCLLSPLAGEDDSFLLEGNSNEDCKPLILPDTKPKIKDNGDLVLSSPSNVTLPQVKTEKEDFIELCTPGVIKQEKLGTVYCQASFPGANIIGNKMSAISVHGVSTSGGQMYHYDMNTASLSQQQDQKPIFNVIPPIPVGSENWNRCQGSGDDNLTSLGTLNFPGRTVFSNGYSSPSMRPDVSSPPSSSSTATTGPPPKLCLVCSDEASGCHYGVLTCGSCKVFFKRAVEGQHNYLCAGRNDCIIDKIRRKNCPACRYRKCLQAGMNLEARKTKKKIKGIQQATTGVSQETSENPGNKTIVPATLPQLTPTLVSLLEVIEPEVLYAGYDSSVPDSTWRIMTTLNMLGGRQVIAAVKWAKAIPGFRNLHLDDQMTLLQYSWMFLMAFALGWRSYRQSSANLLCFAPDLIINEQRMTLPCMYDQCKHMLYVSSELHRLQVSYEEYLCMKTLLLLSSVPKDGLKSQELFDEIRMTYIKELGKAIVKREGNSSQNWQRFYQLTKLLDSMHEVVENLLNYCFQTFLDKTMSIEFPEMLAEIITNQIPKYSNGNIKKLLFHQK

Test [18] shares this target. Nature of the test: qHTS assay to identify small molecule antagonists of the glucocorticoid receptor (GR) signaling pathway (AID 720692; active = well fitted inhibition curve with a large enough effect in the signal ratio in the repeat runs, not every such curve was filed as active; the % refers to the signal ratio). In outline: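 Dexamethasone (5 nM final) stimulated a stably integrated GRE-beta-lactamase reporter in HeLa cells during 18 h co-incubation with compounds; signal was quantified as fluorescence intensity of B/G FRET substrate after 2 h.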

The nature of test [19]: qHTS assay for small molecules that induce genotoxicity in human embryonic kidney cells expressing luciferase-tagged ATAD5 - cell viability (AID 651634; calls by dose curve; also: nearly all actives have a fitted effect of over 25% in size). In outline:
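Seeding of 2,000 HEK293T ATAD5-luciferase cells per well preceded pin-tool compound transfer. Plates sat 15.5 hr at 37C under 5% CO2, then fluorescence was read after 30 min with CellTiter-Fluor.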

Test [20] is described as follows: qHTS assay to test for compound auto fluorescence at 535 nm (green) in HepG2 cells (AID 720675).

Values without a mark were called inactive. Records with an inconclusive call do not appear. The source made the active and inactive calls. Unless noted, calls follow the shape of the dose curve; as a rule, active = well fitted curve in the direction sought with a large enough effect in the repeat runs; inconclusive = weak or mixed curves; inactive = no such curve, though single readings can be large; an effect the other way counts as inactive or inconclusive.
% is scaled to controls: 0 for no effect and ±100 for the full control effect.

Turning to `O=C=Nc1ccc(Cl)c(Cl)c1`, the Potency entry in test [1], in [2], in test [5], in test [8], in [12] and in test [13] was “inactive” in each case. For the same molecule, in test [3], the Potency is 7.57 µM (active). For the same molecule, the call in [4], in test [6], in test [7], in test [9], in [10] and in test [11] was inactive.

For the molecule `CO[C@]1(NC(=O)CSC(F)F)C(=O)N2C(C(=O)O)=C(CSc3nnnn3CCO)CO[C@H]21`, the Potency result in test [1], in test [14], in test [2], in [15], in test [3] and in test [5] was “inactive” throughout. For the same molecule, the Potency entry in [8], in test [12], in test [13], in test [17] and in [18] was “inactive” throughout. In addition, the molecule was classed as inactive in test [4], in test [6], in test [7], in test [9], in test [10] and in test [11]. In addition, the call in test [16] was inactive.

With `C=CC(=O)[O-].C=CC(=O)[O-].[Zn+2]`, the Potency result in [1], in test [2], in test [19], in [15], in test [5] and in test [8] was “inactive” in each case. The Potency entry in test [12], in test [13] and in test [17] was “inactive” in each case. Also, the outcome in test [4], in test [20], in test [6], in test [7], in [9] and in test [10] was inactive. In addition, the molecule was classed as inactive in [11] and in test [16].

For `Brc1cc2ccccc2c2ccccc12`, the Potency result in [1], in [14], in test [2], in test [15], in [5] and in [8] was “inactive” each time. Further, the Potency entry in [12], in [13] and in [17] was “inactive” in each case. The molecule was classed as inactive in test [4], in [20], in test [7], in [9], in [10] and in test [11]. Also, the molecule was classed as inactive in [16].

As for `CC(C)=CCC1C(=O)N(c2ccccc2)N(c2ccccc2)C1=O`, the Potency is 15 µM (active) in test [1] and 21.1 µM (active) in [2]. For the same molecule, the Potency result in test [14], in test [15], in [5], in test [8], in test [12] and in test [13] was “inactive” in each case. In addition, the result in test [4], in test [20], in test [6], in test [7], in test [9] and in test [10] was inactive. For the same molecule, the call in [11] and in test [16] was inactive.

Consider `C/C=C(/C(=C/C)c1ccc(O)cc1)c1ccc(O)cc1`, for which the Potency is 3.2 µM (active) in test [1] and 9.02 µM (active) in test [3]. The Potency result in test [14], in test [19], in test [15] and in [17] was “inactive” throughout. In addition, in test [4], the fluorescence, relative to Rose Bengal was 0.479% [at 18.6 µM]. Besides, in [5], the fluorescence, % of triamterene was 0.118% [at 18.6 µM]. In test [7], the fluorescence, % of fluorescein is 0.128% [at 18.6 µM]. The fluorescence, % of fluorescent control was 0.115% [at 18.6 µM] in test [8], 0.121% [at 18.6 µM] in test [10], -0.0042% [at 18.6 µM] in [12] and 0.0165% [at 18.6 µM] in test [13]. Further, in [11], the fluorescence, % of Rose Bengal was 0.0319% [at 18.6 µM]. Further, the fluorescence, % of fluorescein control in test [16] is -0.0063% [at 18.6 µM].

As for `O=C1c2ccccc2C(=O)C1(O)O`, the values for the Potency in test [1] and in [3] were 27.4 µM (active) and 24.5 µM (active), respectively. Further, the Potency entry in test [14], in test [5], in [8], in test [12], in test [13] and in [17] was “inactive” each time. Also, the molecule was classed as inactive in test [4], in [20], in [6], in [7], in [9] and in test [10]. In addition, the molecule was classed as inactive in test [11] and in test [16].

On to `C[C@@H](O)[C@H]1C(=O)N2C(C(=O)O)=C([C@H]3CCCO3)S[C@H]12`, for which the Potency result in test [1], in [14], in [2], in test [15], in test [3] and in test [5] was “inactive” in each case. For the same molecule, the Potency entry in [8], in test [12] and in test [13] was “inactive” in each case. The molecule was classed as inactive in [4], in test [6], in test [7], in test [9], in test [10] and in test [11].

On to `CCC(OCCCOC)OC(C)=O` (stereo not drawn), for which the Potency result in test [1], in test [14], in test [2], in test [15], in test [5] and in [8] was “inactive” throughout. The Potency result in test [12], in test [13], in test [17] and in test [18] was “inactive” throughout. For the same molecule, the outcome in [4], in [20], in [6], in test [7], in test [9] and in [10] was inactive. Also, the molecule was classed as inactive in test [11] and in [16].

For the molecule `CC(C)C=O`, the Potency entry in [1], in [2], in [15], in [3], in test [5] and in test [8] was “inactive” throughout. The Potency entry in test [12], in test [13] and in test [17] was “inactive” throughout. The molecule was called inactive in [4], in test [20], in test [6], in test [7], in [9] and in test [10]. The outcome in [11] and in [16] was inactive.

As for `O=C(O)CCC(=O)C(=O)O`, the Potency entry in test [1], in test [14], in [2], in [15], in test [3] and in test [5] was “inactive” each time. For the same molecule, the Potency entry in test [8], in test [12], in test [13], in test [17] and in [18] was “inactive” each time. The outcome in test [4], in [20], in test [7], in test [9], in [10] and in [11] was inactive. In test [16], the outcome was inactive.

Regarding `COc1ccccc1N1CCN(CCCCNC(=O)c2ccc(-c3ccc(C(C)=O)cc3)cc2)CC1`, the Potency result in test [1], in test [14], in [19], in [15], in test [3] and in [5] was “inactive” in each case. In addition, the Potency entry in test [8], in test [12], in test [13] and in test [17] was “inactive” each time. Besides, the call in test [4], in test [20], in test [6], in test [7], in test [9] and in test [11] was inactive. In test [16], the molecule was classed as inactive.

With `CC[N+](CC)(CCNC(=O)C(=O)NCC[N+](CC)(CC)Cc1ccccc1Cl)Cc1ccccc1Cl`, the Potency entry in test [1], in [14], in test [2], in test [15], in test [3] and in test [5] was “inactive” in each case. The Potency result in test [8], in test [12] and in test [13] was “inactive” each time. Further, the result in test [20], in test [6], in [7], in test [10], in test [11] and in test [16] was inactive.

In the case of `COc1ccccc1Oc1c(NS(=O)(=O)c2ccc(C(C)(C)C)cc2)nc(-c2ncccn2)nc1OCCO`, the Potency entry in test [1], in [14], in test [2], in test [15], in [5] and in test [8] was “inactive” throughout. In addition, the Potency result in test [12], in test [13], in test [17] and in test [18] was “inactive” each time. In addition, the outcome in [4], in test [20], in test [6], in test [7], in [9] and in test [10] was inactive. Besides, the call in test [11] was inactive.
